# According to PubChem BioAssay AID720509 (The Scripps Research Institute Molecular Screening Center, 2013):
# In all, about 370,000 compounds went through this assay and about 760 (0.21%) were called active. This excerpt belongs to a sample that is enriched for actives. Values without a mark were called inactive.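 Rule for the calls: active = inhibition above a per-campaign cutoff: mean of compounds within control limits plus 3 SD (cut at about 15% in these data); inactive = the rest.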
# Target: Fibrinogen beta chain (Homo sapiens) (UniProt P02675)
# Sequence (P02675 whole entry, looked up): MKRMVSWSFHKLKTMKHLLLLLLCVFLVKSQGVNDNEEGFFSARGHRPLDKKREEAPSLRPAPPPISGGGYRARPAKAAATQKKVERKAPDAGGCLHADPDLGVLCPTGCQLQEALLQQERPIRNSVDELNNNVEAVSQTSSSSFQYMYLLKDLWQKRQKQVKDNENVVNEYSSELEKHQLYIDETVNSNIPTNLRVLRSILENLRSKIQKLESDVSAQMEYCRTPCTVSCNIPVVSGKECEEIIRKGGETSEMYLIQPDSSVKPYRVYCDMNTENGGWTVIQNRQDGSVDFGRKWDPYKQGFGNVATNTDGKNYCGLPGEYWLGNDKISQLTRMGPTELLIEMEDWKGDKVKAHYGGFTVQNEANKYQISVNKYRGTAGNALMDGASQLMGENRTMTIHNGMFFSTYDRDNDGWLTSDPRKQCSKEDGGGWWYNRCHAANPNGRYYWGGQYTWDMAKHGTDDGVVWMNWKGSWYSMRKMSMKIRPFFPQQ
# Test: small molecules displacing Tn6 from DD(E) complex – biochemical, fluorescence polarization, human fibrin, Tn6 probe, primary screen (AID 720509);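 note: 0% = median of all compound wells on the plate and 100% = blocking peptide control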
# Settings: Fibrin DD(E) TRITC-Tn6 fluorescence polarization displacement; at 8.3 µM; active compounds read high
row,Compound,inhibition
1,OC(Cn1c2ccccc2c2ccccc21)C[n+]1ccccc1 (stereo not given),-10%
2,COc1c(O)ccc2c1-c1c3c(cc4c1C(C2)N(C)CC4)OCO3 (stereo not given),0.43%
3,Fc1cccc(F)c1CN1CCN(Cc2c(F)cccc2F)CC1,-1.68%
4,CO[C@H]([C@H](C)/C=C/N(C)C=O)[C@@H](C)C(=O)CC[C@H](C)[C@H](O)[C@H](C)[C@H]1OC(=O)/C=C/C(C)=C/[C@H](O)[C@H](OC)C[C@@H]2C=CC[C@@H](C[C@H](OC)[C@@]3(CO3)[C@@H](OC)C[C@@H](OC)[C@@H]1C)O2,1.04%
5,COc1ccc2c(c1O)-c1cccc3c1[C@@H](C2)N(C)CC3,15.8% (active)
6,COC1=C[C@@H]2[C@@H]3Cc4ccc(OC)c(O)c4[C@]2(CCN3C)CC1=O,5.14%
7,CC(=O)C1(O)CCC2C3CCC4=C(Cl)C(=O)CCC4(C)C3CCC21C (stereo not given),-1.79%
8,CC1CNCCN1c1ccc(Cl)cc1 (stereo not given),0.71%
9,Cc1cc(N2CCNC[C@@H]2C)ccc1N1CC[C@H](O)C1,15.6% (active)
10,COc1ccccc1-n1c(O)c(C=NC2CC2)c(=O)[nH]c1=O,-5.91%
